Results from PubChem BioAssay (EPA / NIEHS).
Records with an inconclusive call do not appear. Activity calls are given as the source filed them. How the source made its calls, unless noted: active means hit-call score of the fitted dose curve at least 0.9, where 1 is the maximum; inconclusive means response in the unintended direction; inactive means score below 0.9.

Experiments:
[1] = VALA_TUBIPS_Antagonist_TubuleLength: VALA Sciences human iPS-derived Endothelial Tubule Formation (TUBIPS) Antagonist Assay (AID 2284313)
Summary of the method: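 Cells grown 3 days with 10 ng/ml VEGF, then exposed to compounds in VEGF medium for another 3 days. After fixation, nuclear stain and CD31 immunofluorescence imaging gave mean total tubule length against 0.1% DMSO; suramin (100 uM) inhibition control.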

[2] = VALA_TUBHUV_Antagonist_TubuleLength: VALA Sciences human Umbilical Vein Endothelial Tubule Formation (TUBHUV) Antagonism Assay (AID 2284325)
Summary of the method: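 HUVEC–HDF co-culture (1:3) pre-grown 3 days with 10 ng/ml VEGF, then 3 days with compound plus VEGF. Fixed, nuclear and CD31 stained; total tubule length by imaging versus 0.1% DMSO; suramin 100 uM positive control.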

[3] = TAMU_PeakParms_SingleDonor1434_Asystole: Texas A&M University (TAMU) 1.5-hr Human Induced Pluripotent Stem Cell (iPSC)-derived Cardiomyocytes Calcium (Ca+2) Flux Assay for Cardiotoxicity: Asystole (quiescence of beating) (AID 2284328)
Summary of the method: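 Average Ca2+-flux peak frequency (beats/s) was recorded in single-donor iPSC-derived cardiomyocytes after 90 min exposure (0.2–100 uM final, 0.5% DMSO). Asystole POD set as EC95 against DMSO, no preprocessing.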

[4] = VALA_TUBIPS_Antagonist_CellCount: Viability Assessment in the VALA Sciences human iPS-derived Endothelial Tubule Formation (TUBIPS) Antagonism Assay (AID 2284335)
[5] = VALA_TUBIPS_Agonist_CellCount: Viability Assessment in the VALA Sciences human iPS-derived Endothelial Tubule Formation (TUBIPS) Agonism Assay (AID 2284338)
[6] = tested on: Brachyury (BRA) Protein Expression, Deisenroth Lab, TBXT (gene 6862); assay: CCTE_Deisenroth_DEVTOX-GLR_legacy_Bra: (Legacy) CCTE's DevTox GLR-Endo Assay Evaluation of Brachyury (BRA) Protein Expression, Deisenroth Lab (AID 2284329; active means hit-call score of the fitted dose curve at least 0.9, where 1 is the maximum; inactive means score below 0.9)
Summary of the method: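 Human pluripotent RUES2-GLR line was exposed twice during 48 h differentiation to a 10-point series, 1 nM - 200 uM. Fraction of Bra-positive cells was scored by imaging against pluripotent baseline and fitted after 0.2% DMSO subtraction.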

[7] = CCTE_Deisenroth_DEVTOX-GLR_legacy_CellCount: (Legacy) Viability Assessment in CCTE's DevTox GLR-Endo Assay, Deisenroth Lab (AID 2284331; active means hit-call score of the fitted dose curve at least 0.9, where 1 is the maximum; inactive means score below 0.9); settings: actives raise or lower the signal
Summary of the method: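 Viability is taken from imaged nuclei counts in fixed RUES2-GLR cultures after 48 h of differentiation under two 24 h-spaced chemical exposures, 10 concentrations from 1 nM to 200 uM, gain or loss versus DMSO baseline.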

[8] = VALA_MIGHUV1_ScratchOnly_WoundArea: VALA Sciences human Umbilical Vein Endothelial Cell Migration (MIGHUV) Assay, Area of Scratch Wound Inhibited Recovery (AID 2284336)
Summary of the method: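 HUVEC monolayers (9000 cells/well) were scratched after 24 h, dosed within 30 min (six concentrations, triplicate, 0.1% DMSO), allowed 24 h recovery, then fixed. Hoechst-stained nuclei in the wound imaged; cytochalasin D as reference.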

[9] = VALA_TUBHUV_Agonist_TubuleLength: VALA Sciences human Umbilical Vein Endothelial Tubule Formation (TUBHUV) Agonism Assay (AID 2284337)
Summary of the method: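 HUVEC co-cultured with fibroblasts (1:3) 3 days in 10 ng/ml VEGF, then 3 days with compound plus VEGF; 0.1 % DMSO neutral control. Fixed, nuclear and CD31 stained; tubule length by fluorescence imaging.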

[10] = VALA_TUBIPS_Agonist_TubuleLength: VALA Sciences human iPS-derived Endothelial Tubule Formation (TUBIPS) Agonism Assay (AID 2284311)
Summary of the method: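 Human iPS-derived endothelial cells were exposed to compound for 72 h. Tubule formation was imaged by high-content fluorescence and scored as gain of signal relative to DMSO vehicle (agonist mode).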

[11] = VALA_MIGHUV2_CellCount: Viability Assessment in the VALA Sciences human Umbilical Vein Endothelial Cell Migration (MIGHUV) Assay, Area of Scratch Wound after Recovery (AID 2284314)
Summary of the method: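 Scratch-wounded HUVEC monolayers received test chemical within 30 min, 6-point concentration response in triplicate, 0.1 % DMSO vehicle. After 24 h wound recovery, fixed cells were Hoechst-stained and nuclei imaged; loss of signal versus DMSO indicates reduced viability.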

[12] = VALA_MIGHUV2_WoundArea: VALA Sciences human Umbilical Vein Endothelial Cell Migration (MIGHUV) Assay, Area of Scratch Wound after Recovery (AID 2284316)
Summary of the method: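 HUVEC seeded at 9000 cells/well, scratched after 24 h; test chemical added within 30 min, 6-point concentration response in triplicate (0.1% DMSO vehicle). After 24 h wound recovery, cells fixed and Hoechst-stained nuclei in wound area imaged; Cytochalasin D reference control.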

IYD (gene 389434) = assay: CCTE_GLTED_hIYD: CCTE's human Iodotyrosine Deiodinase (xIYD) Inhibition Assay, Great Lakes Toxicology and Ecology Division (GLTED) Lab (AID 2284317);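 further: cell-free human IYD enzyme made in baculovirus insect cells; iodide freed from monoiodotyrosine measured by cerium arsenite color change at 420 nm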
Summary of the method: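 hIYD: baculovirus-expressed human IYD deiodinated monoiodotyrosine for 3 h with test chemical; free iodide was measured by Sandell-Kolthoff absorbance at 420 nm and normalized to MNT and DMSO/NaOH controls.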

[13] = CCTE_Deisenroth_5AR_NBTE_donor: CCTE's 5alpha-reductase NanoBRET Target Engagement Assay […], Deisenroth Lab (AID 2284319; active means hit-call score of the fitted dose curve at least 0.9, where 1 is the maximum; inactive means score below 0.9); settings: actives raise or lower the signal
Summary of the method: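 SRD5A2-NanoLuc, HEK293T, 20 h expression. Chemical 10 nM - 29.9 uM, 8 conc, duplicate; 3 h preincubation + 2 h testosterone tracer. Nano-Glo substrate plus extracellular NanoLuc inhibitor; donor lum 460 nm. DMSO baseline, bidirectional fit.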

SRD5A2 (gene 6716) = assay: CCTE_Deisenroth_5AR_NBTE_ratio: CCTE's 5alpha-reductase NanoBRET Target Engagement Assay - Ratio, Deisenroth Lab (AID 2284322; active means hit-call score of the fitted dose curve at least 0.9, where 1 is the maximum; inactive means score below 0.9); settings: actives raise or lower the signal
Summary of the method: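 HEK293T transiently expressing SRD5A2-NanoLuc; cells exposed to chemical (8-point, 10 nM - 29.9 uM) for 5 h total, testosterone tracer added for final 2 h. NanoBRET acceptor/donor ratio (650/460 nm), bidirectional fit vs DMSO.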

[14] = VALA_MIGHUV1_ScratchOnly_CellCount: Viability Assessment in the VALA Sciences human Umbilical Vein Endothelial Cell Migration (MIGHUV) Assay, Scratch Wound Inhibited Recovery (AID 2284327)
Summary of the method: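 HUVEC scratched after 24 h culture, chemical added within 30 min at 6 concentrations in triplicate (0.1% DMSO vehicle). After 24 h recovery, fixed cells were counted by Hoechst nuclear imaging in the wound area.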

[15] = CCTE_Deisenroth_5AR_NBTE_acceptor: CCTE's 5alpha-reductase NanoBRET Target Engagement Assay - Autofluorescence Screen, Deisenroth Lab (AID 2284321; active means hit-call score of the fitted dose curve at least 0.9, where 1 is the maximum; inactive means score below 0.9;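 further: compound fluorescence in the acceptor channel under 460 nm excitation flags autofluorescence artifacts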); settings: actives raise or lower the signal
Summary of the method: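 Autofluorescence counter-screen: chemicals at an assumed nominal 100 uM in DMSO were scanned in three independent runs with 460 nm excitation. Gain or loss of acceptor signal was fitted bidirectionally against DMSO.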

[16] = IUF_NPC2-5_viability_120hr: Viability Assessment at 120 hours in the Leibniz Research Institute for Environmental Medicine (IUF) Neural Progenitor Cell Migration and Differentiation Assay (NPC2-5) (AID 2284312; active means hit-call score of the fitted dose curve at least 0.9, where 1 is the maximum; inactive means score below 0.9)
Summary of the method: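 Alamar blue resorufin fluorescence read after 5 days of differentiation, with compound present from day 0 and replenished at day 3. Primary hNPC spheres on laminin-coated plates, 37C; seven concentrations plus solvent control, fitted against DMSO.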

[17] = CCTE_Mundy_HCI_iCellGluta_NOG_NeuriteLength: CCTE's Neurite Outgrowth Assay in iCellGluta cells for Neurite Length, Mundy Lab (AID 2284318)
Summary of the method: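 Automated high-content imaging of betaIII-tubulin (Alexa Fluor-488) and Hoechst-stained cells gave neurite length, normalized to the DMSO baseline.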

[18] = IUF_NPC1_cytotoxicity_72hr: Cytotoxicity Assessment at 72 hours in the Leibniz Research Institute for Environmental Medicine (IUF) Neural Progenitor Cell Proliferation Assay (NPC1) (AID 2284332);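 further: rising LDH signal means more cytotoxicity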
Summary of the method: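 Human fetal neural progenitor spheres (0.3 mm) in EGF/FGF proliferation medium, 37C, exposed 72 h without renewal. LDH release in supernatant read by resorufin fluorescence; gain of signal scored relative to dynamic range.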

Measured: AC50

COC(=O)c1ccc(O)cc1
inactive: [1] | [2] | [3] | [4] | [5]

CCCc1cc(=O)[nH]c(=S)[nH]1
inactive: [1] | [2] | [3] | [6] | [7] | [8] | [9] | [5]

Cc1cc(NC(=O)C(=O)O)cc(C)c1Oc1ccc(O)c2c1CCC2
inactive: [1] | [8] | [5]

CCCCC(CC)COC(=O)CC(C(=O)OCC(CC)CCCC)S(=O)(=O)O (centres undefined)
active: [11] 50 µM | IYD (gene 389434) 41.5 µM | [13] 62.2 µM | SRD5A2 (gene 6716) 75.3 µM | [2] 73 µM | [14] 78.2 µM | [8] 74.5 µM | [9] 14.9 µM | [5] 77.8 µM
inactive: [10] | [1] | [12] | [4]

COc1cc(S(=O)(=O)O)c(C)cc1N=Nc1c(O)ccc2cc(S(=O)(=O)O)ccc12
inactive: [15]
active: IYD (gene 389434) 154 µM | [13] 24.8 µM | SRD5A2 (gene 6716) 60.2 µM

Oc1ccc2ccccc2c1N=Nc1ccccc1
inactive: [11] | [12] | [13] | [15] | SRD5A2 (gene 6716) | [14] | [4] | [8] | [9]
active: [5] 31.9 µM

COc1cccc2c1C(=O)c1c(O)c3c(c(O)c1C2=O)C[C@@](O)(C(=O)CO)C[C@@H]3O[C@H]1C[C@H](N)[C@H](O)[C@H](C)O1
active: [6] 7.41 µM | [7] 0.00843 µM

CCCCCCCCCCC
inactive: [13] | [15] | SRD5A2 (gene 6716)

COc1ccc(C)cc1N
inactive: [13] | [15] | SRD5A2 (gene 6716)

O=C(O)CCCCC(=O)O
inactive: [3]

CC1=C(/C=C/C(C)=C/C=C/C(C)=C/CO)C(C)(C)CCC1
active: [6] 67.5 µM | [7] 34.6 µM

COc1ccc2c(c1)c(CC(=O)O)c(C)n2C(=O)c1ccc(Cl)cc1
active: [6] 5.9 µM | [7] 10.2 µM

CCCCOC(=O)CCCCCCCCC(=O)OCCCC
inactive: [13] | [15] | SRD5A2 (gene 6716)

COc1cc(-c2nc(NC(=O)c3cc4cc(C)cc(C)c4n3CC(=O)O)sc2CCC2CCCCC2)c(OC)cc1Cl
active: SRD5A2 (gene 6716) 26.3 µM
inactive: [13] | [15]

CCOc1ccc2c(c1)C(C)=CC(C)(C)N2
inactive: [3]

C[Si]1(C)O[Si](C)(C)O[Si](C)(C)O[Si](C)(C)O1
inactive: [16] | [17] | [18]

OC[C@@H](O)[C@@H](O)[C@H](O)[C@H](O)CO
not listed: [2] | [3] | [6] | [7] | [8] | IYD (gene 389434) | [14] | [17]
inactive: all other assays above

O=c1c(O)c(-c2ccc(O)c(O)c2)oc2cc(O)cc(O)c12
inactive: [1] | SRD5A2 (gene 6716) | [4] | [8] | [9]
active: [13] 26.7 µM | [15] 23.3 µM

O=c1[nH]cc(F)c(=O)[nH]1
active: [6] 16.5 µM | [7] 5.95 µM
inactive: [3]

C1CCC(SSC2CCCCC2)CC1
inactive: [13] | [15] | SRD5A2 (gene 6716)

CC=Cc1ccc(O)c(OC)c1
inactive: [13] | [15] | SRD5A2 (gene 6716)

CC(=O)Oc1ccccc1C(=O)O
inactive: [16] | [17] | [3] | [7] | [18]
